# Reference: article PMC11062922 (Nature Chemical Biology, 2023)
# Like-named read-outs stand apart in the source and are kept apart here.
# How the values were obtained:
# Conditions in all cases: read-out: apparent Kd, n = 1
# ERCC2 = tested on: ERCC2
# MAP2K5 = tested on: MAP2K5
# MAP4K4 = tested on: MAP4K4
# MAPK9 = tested on: MAPK9
# PRKAG2 = tested on: PRKAG2
# PRKCA = tested on: PRKCA
# PRKX = tested on: PRKX
# RPS6KA3 = tested on: RPS6KA3
# [1] = compound concentrations:100 nM and 1000 nM (sheet 'Lestaurtinib' of Supplementary Table 1),run:Lestaurtinib_02381_R1,Plate:MR004
# [2] = compound concentrations:100 nM and 1000 nM (sheet 'Lestaurtinib' of Supplementary Table 1),run:Lestaurtinib_02381_R2,Plate:MR004
# [3] = compound concentrations:100 nM and 1000 nM (sheet 'Lestaurtinib' of Supplementary Table 1),run:Lestaurtinib_02473_R2,Plate:MR010
# [4] = compound concentrations:100 nM and 1000 nM (sheet 'Lestaurtinib' of Supplementary Table 1),run:Lestaurtinib_02566_R1,Plate:MR014
# [5] = compound concentrations:100 nM and 1000 nM (sheet 'Lestaurtinib' of Supplementary Table 1),run:Lestaurtinib_02724_R3,Plate:MR021
# [6] = compound concentrations:100 nM and 1000 nM (sheet 'Lestaurtinib' of Supplementary Table 1),run:Lestaurtinib_02438_R2,Plate:MR008
# [7] = compound concentrations:100 nM and 1000 nM (sheet 'Lestaurtinib' of Supplementary Table 1),run:Lestaurtinib_02443_R3,Plate:MR009
# [8] = compound concentrations:100 nM and 1000 nM (sheet 'Lestaurtinib' of Supplementary Table 1),run:Lestaurtinib_02724_R1,Plate:MR021
# [9] = compound concentrations:100 nM and 1000 nM (sheet 'Lestaurtinib' of Supplementary Table 1),run:Lestaurtinib_03172_R1,Plate:MR031
# [10] = compound concentrations:100 nM and 1000 nM (sheet 'Lestaurtinib' of Supplementary Table 1),run:Lestaurtinib_02487_R1,Plate:MR012
# [11] = compound concentrations:100 nM and 1000 nM (sheet 'Lestaurtinib' of Supplementary Table 1),run:Lestaurtinib_02748_R1,Plate:MR024
substance,measurement,setting,value
Lestaurtinib,potency estimated from few doses,"ERCC2; compound concentrations:100 nM and 1000 nM (sheet 'Lestaurtinib' of Supplementary Table 1),run:Lestaurtinib_02496_R3,Plate:MR013",1590 nM
same,potency estimated from few doses,"ERCC2; compound concentrations:100 nM and 1000 nM (sheet 'Lestaurtinib' of Supplementary Table 1),run:Lestaurtinib_02572_R2,Plate:MR015",261 nM
same,potency estimated from few doses,"MAP2K5; compound concentrations:100 nM and 1000 nM (sheet 'Lestaurtinib' of Supplementary Table 1),run:Lestaurtinib_02364_R1,Plate:MR002",2240 nM
same,potency estimated from few doses,MAP2K5; [1],1340 nM
same,potency estimated from few doses,MAP2K5; [2],2420 nM
same,potency estimated from few doses,"MAP2K5; compound concentrations:100 nM and 1000 nM (sheet 'Lestaurtinib' of Supplementary Table 1),run:Lestaurtinib_02437_R1,Plate:MR007",2430 nM
same,potency estimated from few doses,MAP2K5; [3],2440 nM
same,potency estimated from few doses,"MAP2K5; compound concentrations:100 nM and 1000 nM (sheet 'Lestaurtinib' of Supplementary Table 1),run:Lestaurtinib_02482_R3,Plate:MR011",2350 nM
same,potency estimated from few doses,MAP2K5; [4],1960 nM
same,potency estimated from few doses,MAP2K5; [5],1790 nM
same,potency estimated from few doses,"MAP2K5; compound concentrations:100 nM and 1000 nM (sheet 'Lestaurtinib' of Supplementary Table 1),run:Lestaurtinib_02748_R3,Plate:MR024",1820 nM
same,potency estimated from few doses,"MAP2K5; compound concentrations:100 nM and 1000 nM (sheet 'Lestaurtinib' of Supplementary Table 1),run:Lestaurtinib_02766_R1,Plate:MR027",2210 nM
same,potency estimated from few doses,MAP4K4; [2],2240 nM
same,potency estimated from few doses,MAP4K4; [6],1430 nM
same,potency estimated from few doses,"MAP4K4; compound concentrations:100 nM and 1000 nM (sheet 'Lestaurtinib' of Supplementary Table 1),run:Lestaurtinib_02443_R2,Plate:MR009",1700 nM
same,potency estimated from few doses,MAP4K4; [3],1820 nM
same,potency estimated from few doses,"MAP4K4; compound concentrations:100 nM and 1000 nM (sheet 'Lestaurtinib' of Supplementary Table 1),run:Lestaurtinib_02482_R2,Plate:MR011",1420 nM
same,potency estimated from few doses,MAPK9; [7],1300 nM
same,potency estimated from few doses,MAPK9; [4],1990 nM
same,potency estimated from few doses,"MAPK9; compound concentrations:100 nM and 1000 nM (sheet 'Lestaurtinib' of Supplementary Table 1),run:Lestaurtinib_02572_R1,Plate:MR015",1720 nM
same,potency estimated from few doses,"MAPK9; compound concentrations:100 nM and 1000 nM (sheet 'Lestaurtinib' of Supplementary Table 1),run:Lestaurtinib_02584_R3,Plate:MR017",2260 nM
same,potency estimated from few doses,"MAPK9; compound concentrations:100 nM and 1000 nM (sheet 'Lestaurtinib' of Supplementary Table 1),run:Lestaurtinib_02624_R1,Plate:MR020",1410 nM
same,potency estimated from few doses,MAPK9; [8],2240 nM
same,potency estimated from few doses,"MAPK9; compound concentrations:100 nM and 1000 nM (sheet 'Lestaurtinib' of Supplementary Table 1),run:Lestaurtinib_02752_R3,Plate:MR025",2180 nM
same,potency estimated from few doses,"MAPK9; compound concentrations:100 nM and 1000 nM (sheet 'Lestaurtinib' of Supplementary Table 1),run:Lestaurtinib_02896_R1,Plate:MR030",2120 nM
same,potency estimated from few doses,MAPK9; [9],1900 nM
same,potency estimated from few doses,"MAPK9; compound concentrations:100 nM and 1000 nM (sheet 'Lestaurtinib' of Supplementary Table 1),run:Lestaurtinib_03260_R1,Plate:MR033",1690 nM
same,potency estimated from few doses,"PRKAG2; compound concentrations:100 nM and 1000 nM (sheet 'Lestaurtinib' of Supplementary Table 1),run:Lestaurtinib_02367_R2,Plate:MR003",1350 nM
same,potency estimated from few doses,"PRKAG2; compound concentrations:100 nM and 1000 nM (sheet 'Lestaurtinib' of Supplementary Table 1),run:Lestaurtinib_02367_R3,Plate:MR003",1360 nM
same,potency estimated from few doses,"PRKAG2; compound concentrations:100 nM and 1000 nM (sheet 'Lestaurtinib' of Supplementary Table 1),run:Lestaurtinib_02407_R1,Plate:MR005",888 nM
same,potency estimated from few doses,"PRKAG2; compound concentrations:100 nM and 1000 nM (sheet 'Lestaurtinib' of Supplementary Table 1),run:Lestaurtinib_02407_R3,Plate:MR005",1340 nM
same,potency estimated from few doses,"PRKAG2; compound concentrations:100 nM and 1000 nM (sheet 'Lestaurtinib' of Supplementary Table 1),run:Lestaurtinib_02422_R1,Plate:MR006",629 nM
same,potency estimated from few doses,PRKAG2; [6],1210 nM
same,potency estimated from few doses,"PRKAG2; compound concentrations:100 nM and 1000 nM (sheet 'Lestaurtinib' of Supplementary Table 1),run:Lestaurtinib_02473_R3,Plate:MR010",1240 nM
same,potency estimated from few doses,PRKAG2; [10],352 nM
same,potency estimated from few doses,"PRKAG2; compound concentrations:100 nM and 1000 nM (sheet 'Lestaurtinib' of Supplementary Table 1),run:Lestaurtinib_02566_R3,Plate:MR014",888 nM
same,potency estimated from few doses,PRKAG2; [11],1240 nM
same,potency estimated from few doses,PRKAG2; [9],1370 nM
same,potency estimated from few doses,PRKCA; [1],2070 nM
same,potency estimated from few doses,"PRKCA; compound concentrations:100 nM and 1000 nM (sheet 'Lestaurtinib' of Supplementary Table 1),run:Lestaurtinib_02381_R3,Plate:MR004",2400 nM
same,potency estimated from few doses,"PRKCA; compound concentrations:100 nM and 1000 nM (sheet 'Lestaurtinib' of Supplementary Table 1),run:Lestaurtinib_02443_R1,Plate:MR009",1990 nM
same,potency estimated from few doses,PRKCA; [7],2450 nM
same,potency estimated from few doses,PRKCA; [10],1720 nM
same,potency estimated from few doses,PRKCA; [5],1760 nM
same,potency estimated from few doses,PRKCA; [11],2320 nM
same,potency estimated from few doses,PRKX; [2],1490 nM
same,potency estimated from few doses,"PRKX; compound concentrations:100 nM and 1000 nM (sheet 'Lestaurtinib' of Supplementary Table 1),run:Lestaurtinib_02487_R2,Plate:MR012",2110 nM
same,potency estimated from few doses,"PRKX; compound concentrations:100 nM and 1000 nM (sheet 'Lestaurtinib' of Supplementary Table 1),run:Lestaurtinib_02487_R3,Plate:MR012",1350 nM
same,potency estimated from few doses,"PRKX; compound concentrations:100 nM and 1000 nM (sheet 'Lestaurtinib' of Supplementary Table 1),run:Lestaurtinib_02768_R1,Plate:MR028",2230 nM
same,potency estimated from few doses,"PRKX; compound concentrations:100 nM and 1000 nM (sheet 'Lestaurtinib' of Supplementary Table 1),run:Lestaurtinib_02802_R3,Plate:MR029",1970 nM
same,potency estimated from few doses,"RPS6KA3; compound concentrations:100 nM and 1000 nM (sheet 'Lestaurtinib' of Supplementary Table 1),run:Lestaurtinib_02339_R3,Plate:MR001",1510 nM
same,potency estimated from few doses,"RPS6KA3; compound concentrations:100 nM and 1000 nM (sheet 'Lestaurtinib' of Supplementary Table 1),run:Lestaurtinib_02438_R1,Plate:MR008",1840 nM
same,potency estimated from few doses,RPS6KA3; [7],1650 nM
same,potency estimated from few doses,RPS6KA3; [10],1150 nM
same,potency estimated from few doses,"RPS6KA3; compound concentrations:100 nM and 1000 nM (sheet 'Lestaurtinib' of Supplementary Table 1),run:Lestaurtinib_02577_R1,Plate:MR016",1760 nM
same,potency estimated from few doses,RPS6KA3; [8],1530 nM
